For orientation: viability means a read-out of living cells in per cent, often relative to untreated cells. For orientation: inhibition means the change of the read-out against control, counted positive when it falls.

“And” between values parts separate entries of the source, which are not always exact repeats. Equal entries are not always repeated. The source made the active and inactive calls.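 The calls were made as follows, unless noted: active = compounds whose cell count with miR-34 switched on is under 0.7 times the count with it off; inactive = the rest.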

The values below come from PubChem BioAssay.

The nature of test [1]: compounds altering circadian rhythm period length – cell-based, LOPAC library, luminescence reporter (AID 2774; call rule not given here;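 also: values are relative to mean of DMSO wells on each plate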). The settings on record: circadian reporter cells, at 7 µM, actives lie on both sides.
Test [2] can be described thus: compounds altering viability of human ES cells (AID 493140; call rule not given here;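 also: cells exposed to compounds for four days before counting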). The conditions noted are these: human embryonic stem cell survival screen; stronger effect = higher value.
Test [3] in a line: P. berghei load reduction in hepatocytes – cell-based, HepG2, luciferase luminescence, HepG2 viability, primary screen (AID 624349; in the data active = parasite load remaining mostly below about 12%, no sharp cut-off; inactive = mostly above about 10%;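 also: 100% = mean of DMSO negative control wells on the same plate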). The settings on record: P. berghei liver stage in HepG2, luciferase luminescence, concentration not given here; parasite load remaining: stronger effect = lower value; viability: measured here: HepG2 viability without parasites.
Test [4] concerns Hepatitis C virus NS3 helicase. Kind of test: blockers of NS3h binding to ssDNA – biochemical, fluorescence polarization, LOPAC1280 library, primary screen (AID 687035; in the data active = inhibition above about 37%). The settings on record: Purified HCV NS3 helicase, Cy5-dT15 ssDNA binding fluorescence polarization; stronger effect = higher value; concentration not given here.
A short description of test [5]: compounds altering Cy5-DNA-NS3h complex signal – biochemical, LOPAC1280, artefact control for HCV NS3 helicase inhibitor project (AID 687037; call rule not given here). The settings on record: Cy5-DNA-NS3h complex fluorescence interference counterscreen.
Test [6] is described as follows: EMT-state selective cytotoxicity in co-culture – imaging, PC-3E GFP, TEM4-18 mCherry, primary screen (AID 1345086;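 active = compounds killing one labelled cell type while sparing the other, by normalised counts and ratio limits, not self-fluorescent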;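 as to all read-outs here: cells exposed to compound for 72 h before imaging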;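 as to red/green cell ratio (normalised): normalised mesenchymal count divided by normalised epithelial count so high means epithelial killing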). The settings on record: PC-3E GFP / TEM4-18 mCherry co-culture, imaging cell counts, at 1 µM; for red/green cell ratio (normalised): actives lie on both sides, counts scaled to control wells, 1 = unselective.
Test [7] in a line: viability loss with induced miR-34 in A549 – imaging, A549 dox-inducible miR-34, nuclei and caspase counts, primary screen (AID 1347080). The settings on record: A549 miR-34 inducible, Hoechst nuclei count, 48 h.
Test [8] in a line: blockers of cellular phospholipid synthesis – cell-based, LOPAC library, screen 4, primary screen (AID 1347384; call rule not given here). The settings on record: animal cells, phospholipid biosynthesis inhibition screen; at 10 µM.
A short description of test [9]: MELAS cybrid and Rieske KO viability enhancers – cell-based, MELAS cybrids, Rieske KO mouse fibroblasts, CellTiter-Glo, primary screen (AID 1508586;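 active = mean z-score across replicates of 1.96 or higher in either the MELAS or the Rieske mutant cell line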;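 also: z relative to plate mean and SD of compound and empty wells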). The settings on record: low glucose. Background: ATP-based viability assays read luminescence as a measure of living cells.
Test [10] deals with NAD(+) hydrolase SARM1 (Homo sapiens) (UniProt Q6SZW1). Kind of test: blocking NAD cleavage by SARM1 SAM-TIR – cell lysate, NAD-Glo luminescence (AID 1508614;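 active = compound whose remaining NAD level is above about 45 nM, limit read from the data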;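 also: higher remaining NAD means stronger inhibition of SARM1 NADase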). The conditions noted are these: SAM-TIR HEK293T lysate NADase, at 1 µM, stronger effect = higher value.
Sequence of NAD(+) hydrolase SARM1 (Homo sapiens) (Q6SZW1 whole entry, looked up, the tested form may be a part): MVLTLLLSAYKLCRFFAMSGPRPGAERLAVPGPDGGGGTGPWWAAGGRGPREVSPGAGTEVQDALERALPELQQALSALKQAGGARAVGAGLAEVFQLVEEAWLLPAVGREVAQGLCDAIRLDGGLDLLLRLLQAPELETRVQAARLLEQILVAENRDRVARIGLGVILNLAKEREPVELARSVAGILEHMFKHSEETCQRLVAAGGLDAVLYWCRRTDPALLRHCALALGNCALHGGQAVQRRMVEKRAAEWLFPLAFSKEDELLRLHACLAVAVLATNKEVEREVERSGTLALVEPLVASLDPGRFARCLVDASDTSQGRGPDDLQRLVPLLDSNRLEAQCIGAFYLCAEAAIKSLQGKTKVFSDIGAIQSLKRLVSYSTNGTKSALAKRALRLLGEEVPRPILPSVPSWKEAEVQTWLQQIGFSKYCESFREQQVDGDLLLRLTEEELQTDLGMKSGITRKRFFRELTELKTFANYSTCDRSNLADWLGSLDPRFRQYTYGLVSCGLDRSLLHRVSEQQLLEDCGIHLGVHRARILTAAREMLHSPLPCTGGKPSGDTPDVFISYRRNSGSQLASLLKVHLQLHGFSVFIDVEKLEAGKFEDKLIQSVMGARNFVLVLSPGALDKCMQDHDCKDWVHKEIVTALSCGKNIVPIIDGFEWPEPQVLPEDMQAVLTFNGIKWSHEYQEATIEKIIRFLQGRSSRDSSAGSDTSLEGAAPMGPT
Test [11] deals with Mitogen-activated protein kinase 7 (Homo sapiens) (UniProt Q13164). Kind of test: Gal4-ERK5 driven luciferase induction – cell-based, HTS, primary screen (AID 1508626;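 active = luciferase signal above three times the same-plate solvent-only control wells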;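 also: luciferase driven by Gal4-ERK5 fusion binding five Gal4 sites before minimal TATA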). The conditions noted are these: HeLa Gal4-ERK5 transactivation, 18 h, at 5 µM, stronger effect = higher value.
Sequence of Mitogen-activated protein kinase 7 (Homo sapiens) (Q13164 whole entry, looked up, the tested form may be a part): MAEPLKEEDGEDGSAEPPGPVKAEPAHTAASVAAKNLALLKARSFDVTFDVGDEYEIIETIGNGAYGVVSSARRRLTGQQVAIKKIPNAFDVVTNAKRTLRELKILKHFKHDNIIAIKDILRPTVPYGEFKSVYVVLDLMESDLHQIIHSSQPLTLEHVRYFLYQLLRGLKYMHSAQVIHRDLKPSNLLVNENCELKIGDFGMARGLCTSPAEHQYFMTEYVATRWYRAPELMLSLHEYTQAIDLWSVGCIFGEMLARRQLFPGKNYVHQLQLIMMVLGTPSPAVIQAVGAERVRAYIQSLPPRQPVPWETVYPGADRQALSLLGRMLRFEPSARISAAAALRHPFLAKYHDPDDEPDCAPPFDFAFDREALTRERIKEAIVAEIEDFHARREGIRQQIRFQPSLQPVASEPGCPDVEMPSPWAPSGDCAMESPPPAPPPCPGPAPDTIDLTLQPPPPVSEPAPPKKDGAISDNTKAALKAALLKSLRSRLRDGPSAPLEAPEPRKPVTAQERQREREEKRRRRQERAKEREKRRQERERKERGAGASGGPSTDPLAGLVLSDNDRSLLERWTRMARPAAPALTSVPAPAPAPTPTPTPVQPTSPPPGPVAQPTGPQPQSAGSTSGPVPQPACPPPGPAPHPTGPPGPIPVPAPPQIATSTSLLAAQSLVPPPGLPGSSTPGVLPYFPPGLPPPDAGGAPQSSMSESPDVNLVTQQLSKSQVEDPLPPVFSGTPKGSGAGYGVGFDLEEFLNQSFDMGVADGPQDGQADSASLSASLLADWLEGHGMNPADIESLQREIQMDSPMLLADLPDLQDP
The nature of test [12]: galactose survival enhancers in mitochondrial complex I cybrids – cell-based, galactose medium, ATP luminescence, primary screen (AID 1645843;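 active = z-score of at least 1.8 in each of two replicates, scored against plate mean and spread of sample wells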;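 also: positive z means more ATP and so rescue of galactose-driven cybrid death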). The conditions noted are these: complex I mutant cybrid cells, 72 h, stronger effect = higher value.
The mark [13] stands for this setting: measured here: epithelial PC-3E GFP cell survival.
[14] abbreviates: measured here: mesenchymal TEM4-18 mCherry cell survival.
The mark [15] stands for this setting: stronger effect = lower value, cell number ratio, induced over uninduced.
The mark [16] stands for this setting: measured here: relative caspase fold change +Dox/-Dox.
Setting [17] is: measured here: total cells with miR-34 induction, stronger effect = lower value.
[18] abbreviates: measured here: total cells without miR-34 induction.
[19] abbreviates: MELAS cybrid survival, CellTiter-Glo 48 h, stronger effect = higher value.
[20] abbreviates: Rieske KO mouse fibroblast survival, CellTiter-Glo 72 h.

On to `CC(=O)c1ccc(S(=O)(=O)NC(=O)NC2CCCCC2)cc1`, for which, in [1], the period change was -0.09 h (inactive). Besides, in test [2], the survival was 14 (inactive). Further, in test [3], the parasite load remaining is 38.7% (inactive) and 91.1% (inactive) and 69.3% (inactive). Also, in test [3], the viability was 49.8% and 90.7% and 105%. Also, in [4], the inhibition is -2% (inactive). Further, the fluorescence ratio (interference) in test [5] is 1 (inactive). Also, the red/green cell ratio (normalised) in [6] was 0.86 (inactive). For the same molecule, the normalised cell number was determined as 0.99 in test [6] (setting [13]) and 0.85 in [6] (setting [14]). In addition, the fold change in [7] (setting [15]) was 1.04 (inactive) and 0.892 (inactive) and 0.85 (inactive); in test [7] (setting [16]) it was 2.43 and 1.31 and 5.06. The cell count in test [7] (setting [17]) was 10800 and 8720 and 11600; in [7] (setting [18]) it was 10400 and 9780 and 13600. Also, the call in [8] was inactive. Also, the z-score was 0.0376 (inactive) in [9] (setting [19]), -0.115 in test [9] (setting [20]) and 0.71 (inactive) in [12]. Moreover, the remaining NAD in test [10] is 10 nM (inactive). Also, in test [11], the luciferase signal is 44 AU (inactive).
Turning to `N=C(N)c1ccc(N=NNc2ccc(C(=N)N)cc2)cc1` (tested in a mixture with another compound), the red/green cell ratio (normalised) in [6] is 0.86 (inactive). Further, the normalised cell number in test [6] (setting [13]) worked out at 1.06; in [6] (setting [14]) it was 0.91. Moreover, the fold change in [7] (setting [15]) was 0.828 (inactive) and 0.804 (inactive); in test [7] (setting [16]), 1.35 and 1.21. Besides, the cell count was 6360 and 8020 in test [7] (setting [17]); 7680 and 9970 in [7] (setting [18]). For the same molecule, the z-score in [9] (setting [19]) is 6.02 (active); in test [9] (setting [20]), 5.36. Also, the remaining NAD in [10] was 10 nM (inactive).
Regarding `N[C@H]1CONC1=O`, in test [1], the period change was -0.055 h (inactive). The survival in test [2] is 1.5 (inactive). In addition, in [3], the parasite load remaining was 74% (inactive). In addition, the viability in test [3] is 71%. For the same molecule, the inhibition in test [4] was 0% (inactive). The fluorescence ratio (interference) in test [5] is 1 (inactive). The red/green cell ratio (normalised) in test [6] is 0.88 (inactive). Moreover, the normalised cell number was 1.18 in [6] (setting [13]) and 1.03 in test [6] (setting [14]). In addition, the fold change in [7] (setting [15]) was 1.03 (inactive) and 0.935 (inactive) and 0.898 (inactive); in test [7] (setting [16]), 1.58 and 1.14 and 0.652. The cell count in test [7] (setting [17]) is 10600 and 9010 and 9280; in test [7] (setting [18]), 10300 and 9640. For the same molecule, in [8], the outcome was inactive. Besides, the z-score was -0.786 (inactive) in test [9] (setting [19]), -1.27 in test [9] (setting [20]) and -0.18 (inactive) in test [12]. The remaining NAD in test [10] is 10 nM (inactive).
For the molecule `CC(C)C/C=C/C=C\C(=O)N[C@@H](CC(N)=O)C(=O)N[C@@H]1C(=O)N[C@H](c2ccc(O)cc2)C(=O)N[C@H](CCCN)C(=O)N[C@H]([C@H](C)O)C(=O)N[C@@H](c2ccc(O)cc2)C(=O)N[C@H](c2ccc(O)cc2)C(=O)N[C@@H]([C@H](C)O)C(=O)N[C@@H](Cc2ccccc2)C(=O)N[C@H](CCCN)C(=O)N[C@@H](c2ccc(O[C@@H]3O[C@H](CO)[C@H](O)[C@@H](O)[C@@H]3O[C@@H]3O[C@H](CO)[C@@H](O)[C@H](O)[C@H]3O)cc2)C(=O)NC(C(C)O)C(=O)N[C@@H](c2ccc(O)cc2)C(=O)NCC(=O)N[C@@H](CC(C)C)C(=O)N[C@H](C)C(=O)N[C@@H](c2ccc(O)c(Cl)c2)C(=O)O[C@@H]1C(N)=O` (stereo not given in full), the red/green cell ratio (normalised) in test [6] was 0.89 (inactive). The normalised cell number in [6] (setting [13]) stood at 1.04; in test [6] (setting [14]), 0.93. For the same molecule, the fold change is 0.899 (inactive) in [7] (setting [15]) and 0.946 in test [7] (setting [16]). The results for the cell count in test [7] (setting [17]) and in test [7] (setting [18]) were 8820 and 9820, respectively.
For `NC1CCN(c2c(F)cc3c(=O)c(C(=O)O)cn(C4CC4)c3c2Cl)C1` (stereo not given), in test [3], the parasite load remaining was 12.5% (inactive). Further, in test [3], the viability stood at 73%. For the same molecule, the red/green cell ratio (normalised) in test [6] is 1.1 (inactive) and 0.63 (inactive). In addition, the normalised cell number in test [6] (setting [13]) is 1 and 1.34; in [6] (setting [14]), 1.09 and 0.84. The fold change was 0.917 (inactive) and 0.881 (inactive) in [7] (setting [15]); 1.1 and 1.36 in [7] (setting [16]). For the same molecule, the cell count in [7] (setting [17]) was 7910 and 9140; in test [7] (setting [18]) it was 8620 and 10400. Further, the z-score was 0.53 (inactive) and 0.358 (inactive) in test [9] (setting [19]); -0.371 and 0.0233 in [9] (setting [20]); 0.72 (inactive) in test [12]. Besides, in test [10], the remaining NAD is 10 nM (inactive).
On to `CC(CCc1ccc(O)cc1)NCC(O)c1ccc(O)cc1` (stereo not given), for which the parasite load remaining in test [3] was 46.7% (inactive). For the same molecule, the viability in test [3] was determined as 106%. Further, in test [6], the red/green cell ratio (normalised) was 0.98 (inactive). Also, the figures for the normalised cell number in test [6] (setting [13]) and in test [6] (setting [14]) were 0.86 and 0.84, respectively. Further, the fold change in test [7] (setting [15]) was 0.934 (inactive) and 0.886 (inactive); in [7] (setting [16]) it was 0.997 and 0.914. Further, the cell count was 8460 and 9910 in test [7] (setting [17]); 9050 and 11200 in test [7] (setting [18]). Further, the figures for the z-score in test [9] (setting [19]), in test [9] (setting [20]) and in [12] were 0.268 (inactive), 0.193 and 0.065 (inactive), respectively. In [10], the remaining NAD is 10 nM (inactive).
